From PubChem
The list is not random: actives were taken first. Their share in the collection is about 32%.
CYP2C9 inhib = blockers of cytochrome P450 2C9 activity – biochemical, luminescence, ADME assay, primary screen; CYP2C9 Supersomes, luciferin-H conversion; inhibition, % at 5 µM; 96,000 compounds, 20% hits; AID 777, 2007;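 active = blocking of liver enzyme CYP2C9 beyond about 50% at 5 µM, limit read from the data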
Target sequence (P11712 whole entry, looked up): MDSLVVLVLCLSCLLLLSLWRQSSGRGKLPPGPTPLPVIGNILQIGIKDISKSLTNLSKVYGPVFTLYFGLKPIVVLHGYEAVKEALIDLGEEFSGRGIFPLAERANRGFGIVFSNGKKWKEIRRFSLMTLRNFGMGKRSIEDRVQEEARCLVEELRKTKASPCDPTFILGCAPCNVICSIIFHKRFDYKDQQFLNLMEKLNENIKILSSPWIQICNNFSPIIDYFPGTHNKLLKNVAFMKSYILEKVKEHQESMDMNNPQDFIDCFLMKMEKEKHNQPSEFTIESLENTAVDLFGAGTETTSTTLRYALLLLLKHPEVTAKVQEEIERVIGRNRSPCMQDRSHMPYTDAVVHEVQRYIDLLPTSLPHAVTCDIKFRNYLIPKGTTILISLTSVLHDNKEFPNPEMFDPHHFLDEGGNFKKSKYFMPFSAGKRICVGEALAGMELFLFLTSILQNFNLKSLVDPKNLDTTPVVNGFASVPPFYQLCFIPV
PostGolgi yeast = phenotypic screen on post-Golgi transport, primary screen; post-Golgi transport phenotypic cell assay; inhibition, % at 10 µM; 98,000 compounds, 0.9% hits; AID 739, 2007;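 also: yeast cells grown in 1536-well plates; yeast grown about 18 h at 30C before absorbance read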
CYP2C19 inhib = blockers of cytochrome P450 2C19 activity – biochemical, luminescence, ADME assay, primary screen. AID 778, 2007. CYP2C19 Supersomes, luciferin-H EGE luminescence, 30 min. 96,000 compounds, 21% hits. inhibition, % at 5 µM. P33261;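 active = CYP2C19 inhibition above a set limit at 5 µM in the primary screen, cut at about 50% in these data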;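 also: plate controls were negative control wells for no effect and 2.5 mM tranylcypromine positive control for full effect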
CYP2C19 act = human CYP2C19 activators, primary screen, biochemical, luminescence; Cytochrome P450 2C19 (Homo sapiens), P33261; recombinant CYP2C19, luciferin-H EGE luminescence; active compounds read high; 0 = fully inhibited enzyme, 1 = untreated enzyme; activation factor at 5 µM; 96,000 tested, under 10 active;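 active = activation factor of at least 2 at 5 µM in the primary screen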;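 also: 0 = wells with 2.5 mM tranylcypromine and 1 = vehicle-only wells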
CYP2C9 act = human CYP2C9 activators, primary screen, biochemical, luminescence | 96,000 compounds, 1.4% hits | Cytochrome P450 2C9 (Homo sapiens), P11712 | activation factor at 5 µM | AID 1024, 2008 | recombinant CYP2C9, luciferin-H conversion; active compounds read high; factor 1 = untreated enzyme, 0 = blocked;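 active = activation factor of 2 or more for CYP2C9 at a 5 µM dose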;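 also: 0 = sulfaphenazole-blocked wells and 1 = vehicle-only wells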
PostGolgi ctrl = growth inhibition of yeast control strain, primary screen, counter-screen for post-Golgi transport modulator project; efflux-deficient yeast background strain, growth absorbance A615, 16 h; inhibition, % at 10 µM; 98,000 compounds, 5% hits; AID 738, 2007
* = called active by the depositor; . = no result given. Rule as the data show it, unless noted: active = inhibition above about 30%; inactive = the rest.

SMILES	CYP2C9 inhib	PostGolgi yeast	CYP2C19 inhib	CYP2C19 act	CYP2C9 act	PostGolgi ctrl
Cn1c(NCCc2ccccc2)cc(=O)n(C)c1=O	-8	0	-9	1.1	1.1	9
Cn1c2ccc(CC(=O)O)cc2c2cc(CC(=O)O)ccc21	-6	10	-10	1.1	1.1	10
COCCn1nnnc1CN1CCN(c2cccc(C(F)(F)F)c2)CC1	46	-7	78*	0.2	0.5	11
Cc1ccc(S(=O)(=O)NCC2CCC(C(=O)O)CC2)cc1 (stereo not given)	8	-5	4	1	0.9	5
Cc1c(Br)cc(C(=O)NC2CCCCC2)c(C)c1C	-36	-13	-8	1.1	1.4	10
O=C(NC1=NCCS1)c1csc2ccccc12	-12	3	44	0.6	1.1	20
Cc1ccc(-n2c(C)cc(C(=S)N3CCOCC3)c2C)cc1C	37	7	87*	0.1	0.6	0
COc1ccc(N2C(=O)C3CCCN3C2c2ccc(F)cc2)cc1Cl (stereo not given)	.	-5	.	.	.	-5
O=C(NCCCN1CCN(c2ccc(F)cc2)CC1)c1cccc(N2CCCC2=O)c1	28	6	80*	0.2	0.7	-5
CCCCCn1c(SCCc2ccccc2)nc2c1c(=O)[nH]c(=O)n2C	61*	-6	40	0.6	0.4	19
COc1cc(Cl)c(C)cc1NC(=O)CSc1nnc(-c2ccccn2)n1Cc1ccco1	50*	4	16	0.8	0.5	40*
O=c1n(-c2cccc(Cl)c2)c(=O)n2n1CCC2	-13	0	-5	1	1.1	-6
Cc1ccc(S(=O)(=O)Oc2cccc(N3C(=O)C4CC=CCC4C3=O)c2)cc1 (stereo not given)	-38	-1	16	0.8	1.4	17
COc1ccccc1N1CCN(Cc2nc(N)nc(Nc3ccc(C)cc3)n2)CC1	1	-1	49	0.5	1	16
COc1ccc2cc(-c3cc(C(=O)O)c4ccccc4n3)ccc2c1	3	-6	4	1	1	5
CC1(C)SC(=S)N(/N=C/c2ccccc2)C1N(O)C(=O)Nc1ccc([N+](=O)[O-])cc1 (stereo not given)	1	-7	-10	1.1	1	4
Cc1nn(-c2ccccc2)c(C)c1C(=O)OCC(=O)c1c(N)n(CC(C)C)c(=O)n(C)c1=O	61*	-4	39	0.6	0.4	8
CCOC(=O)C(C)Sc1nnc(CNC(=O)c2ccc(OC)cc2)n1C1CCCCC1 (stereo not given)	21	-12	62*	0.4	0.8	4
O=C(CSc1nc2ccccc2c(=O)n1CCCC(=O)N1CCCC1)NCc1ccco1	43	-4	65*	0.4	0.6	-4
COc1ccc(S(=O)(=O)NCc2ccc(C(=O)N3CCN(c4ccccn4)CC3)cc2)cc1	44	-1	20	0.8	0.6	-13
CC(C)Cn1c(N)c(S(=O)(=O)c2cccs2)c2nc3ccccc3nc21	65*	3	20	0.8	0.3	8
CCOC(=O)C1=C(C)N(CCO)C(=O)NC1c1ccccc1 (stereo not given)	27	13	40	0.6	0.7	8
COCCNC(=O)c1onc(CSc2ccc(Cl)cc2)c1C(=O)O	23	4	43	0.6	0.8	6
O=C(c1oc(=O)c2ccccc2c1-c1ccccc1)N1CCC(O)CC1	23	-1	43	0.6	0.8	2
C=CCNC(=O)c1onc(CSc2ccc(C)c(C)c2)c1C(=O)O	88*	-2	94*	0.1	0.1	1
SMILES	CYP2C9 inhib	PostGolgi yeast	CYP2C19 inhib	CYP2C19 act	CYP2C9 act	PostGolgi ctrl
C=CCn1c(SCC(=O)Nc2cc(C)nn2-c2ccccc2)nnc1C1CCCCC1	42	-5	66*	0.3	0.6	17
O=C(NCCO)c1cc2c(s1)CCC2	1	1	17	0.8	1	15
CCc1cc([N+](=O)[O-])cc(CC)c1N	-28	-2	55*	0.4	1.3	18
CCOC(=O)C1(C)NC(c2ccc(OC)cc2OC)C2C(=O)N(c3cccc(OC)c3)C(=O)C21 (stereo not given)	83*	-4	80*	0.2	0.2	4
CCNc1nc(OCCNS(=O)(=O)c2cc(C)ccc2C)nc(N(C)C)n1	18	15	58*	0.4	0.8	-4
Cc1cccc(C)c1NC(=O)COC(=O)c1nonc1N	-12	-7	26	0.7	1.1	-12
CCC1SC2=NC(C)=C(C(=O)OC)C(c3ccc(C(=O)OC)cc3)N2C1=O (stereo not given)	49	-6	93*	0.1	0.5	0
Cc1cccc(-c2nc(CSCC(=O)N3CCN(Cc4ccc5c(c4)OCO5)CC3)c(C)o2)c1	16	15	70*	0.3	0.8	22
COc1ccc2c(=O)c3c(=O)n(Cc4ccco4)c(-c4ccccc4)nc3oc2c1	73*	28	73*	0.3	0.3	58*
COc1cccc(C(=O)Cn2c(N3CCCCC3)nc3c2c(=O)n(C)c(=O)n3C)c1	27	-4	21	0.8	0.7	4
CCC1S/C(=C(\C#N)C(N)=O)N(c2ccc(F)cc2)C1=O (stereo not given)	8	24	35	0.7	0.9	9
O=C(O)CCc1ccc(-c2ccc(Cl)cc2)n1Cc1ccco1	11	7	18	0.8	0.9	9
COC(=O)c1cnc2c(C(F)(F)F)cccc2c1OC	-2	3	29	0.7	1	3
CC(=O)c1cccc(NC(=O)CN(Cc2ccccc2)S(C)(=O)=O)c1	38	8	76*	0.2	0.6	7
COC(=O)c1ccc(CNC(=O)/C=C/c2cc([N+](=O)[O-])ccc2OC(F)F)cc1	1	-2	11	0.9	1	4
Cn1c(CO)cnc1SCc1ccc(Cl)cc1	17	2	84*	0.2	0.8	9
COc1cc(C2Nc3ccccc3C(=O)N2c2ccccc2)ccc1O (stereo not given)	75*	-1	38	0.6	0.3	-11
COc1ccc(-c2csc(NCc3ccco3)n2)cc1C	62*	1	81*	0.2	0.4	4
CCN(CC)CCCN1C(=O)c2oc3ccccc3c(=O)c2C1c1cccnc1 (stereo not given)	-10	-4	-6	1.1	1.1	-5
CC(C)N(C(=O)CSc1nc2ccccc2n1-c1ccccc1)C(C)C	.	15	51*	0.5	.	28
